# Where “and” joins values, the source holds several entries; their conditions need not be identical. Equal entries are not always repeated. Inconclusive results are not listed. More than one record can exist for a structure, and the calls need not agree. Calls of active or inactive are those of the source. Rule for the calls, unless noted: active = hit-call score of the fitted dose curve at least 0.9, where 1 is the maximum; inconclusive = response in the unintended direction; inactive = score below 0.9.
# Tests used:
# [1] = read-out: UDP glucuronosyltransferase (UGT1A1), UGT1A1 (gene 54658); experiment: LTEA_HepaRG_UGT1A1: Life Technologies and Expression Analysis (LTEA) Assay for UDP glucuronosyltransferase (UGT1A1) using HepaRG (AID 2283538; active = hit-call score of the fitted dose curve at least 0.9, where 1 is the maximum; inactive = score below 0.9); conditions: mRNA level, 48 h; actives raise or lower the signal
# In short: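 UGT1A1 transcript level, measured by qRT-PCR with three housekeeping genes for normalization, after 48 h treatment of human HepaRG cells (0.5% DMSO, duplicates, up to 100 uM, half-log steps, 8 points). Curves fit both directions against DMSO baseline.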
# [2] = read-out: UDP glucuronosyltransferase (UGT1A6), UGT1A6 (gene 54578); experiment: LTEA_HepaRG_UGT1A6: Life Technologies and Expression Analysis (LTEA) Assay for UDP glucuronosyltransferase (UGT1A6) using HepaRG (AID 2283539; active = hit-call score of the fitted dose curve at least 0.9, where 1 is the maximum; inactive = score below 0.9); conditions: mRNA level, 48 h; actives raise or lower the signal
# In short: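 Expression was quantified by TaqMan qRT-PCR on Fluidigm arrays with ACTB/GAPDH/POLR2A normalization and bidirectional fitting against 0.5% DMSO. HepaRG cells (~100,000/well) were treated in duplicate for 48 h at eight half-log concentrations up to 100 uM in serum-free induction medium.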
# [3] = read-out: X-box binding protein 1 (XBP1), XBP1 (gene 7494); experiment: LTEA_HepaRG_XBP1: Life Technologies and Expression Analysis (LTEA) Assay for X-box binding protein 1 (XBP1) using HepaRG (AID 2283540; active = hit-call score of the fitted dose curve at least 0.9, where 1 is the maximum; inactive = score below 0.9); conditions: mRNA level, 48 h; actives raise or lower the signal
# In short: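 XBP1 transcript by qRT-PCR (housekeeping-normalized: ACTB, GAPDH, POLR2A) after 48 h chemical treatment of HepaRG cells, 8-point half-log series topping at 100 uM, vehicle 0.5% DMSO. Gain and loss of signal fitted relative to DMSO.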
# [4] = LTEA_HepaRG_LDH_cytotoxicity: Cytotoxicity Assessment in the Life Technologies and Expression Analysis (LTEA) Assay (AID 2283563);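 for AC50: LDH activity released into spent culture medium as a marker of cell death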
# In short: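 LDH release into culture medium read after 48 h chemical treatment of HepaRG cells. Duplicate wells, eight-point half-log series topping at 100 uM, 0.5% DMSO vehicle and baseline.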
# [5] = ATG_XTT_Cytotoxicity: Cytotoxicity Assessment in the Attagene TRANS-FACTORIAL HepG2 Assay (AID 2283584);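 for AC50: cells exposed to compound for 24 h before reading; active means loss of viability signal versus DMSO baseline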
# In short: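 Viability endpoint from XTT after 24 h chemical exposure of reporter-transfected human HepG2 liver cells; signal loss fitted relative to DMSO negative control.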
# [6] = biological target: Cellular tumor antigen p53 (Homo sapiens) (UniProt P04637); experiment: TOX21_p53_BLA_p2_ratio: Tox21 HCT-116 p53 Agonism Beta-lactamase Assay, Ratio, Phase 2 (AID 2283592)
# In short: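 Read-out is the blue/green (460/530 nm, 405 nm excitation) ratio after 2 h CCF4-AM loading, fitted as gain versus DMSO. Compounds, pinned at 217-fold dilution from DMSO stocks, stayed 16 h on HCT-116 beta-lactamase reporter cells seeded 5 h earlier.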
# [7] = TOX21_p53_BLA_p3_viability: Viability Assessment in the Tox21 HCT-116 p53 Agonism Beta-lactamase Assay, Phase 3 (AID 2283593);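 note: cells exposed to compound for 16 h before reading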
# In short: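 HCT116 cells, 4000/well, dosed 5 h after plating by pin transfer (217-fold dilution from DMSO stock) and incubated 16 h at 37C, 5% CO2. Viability read as ATP luminescence with CellTiter-Glo after 30 min at room temperature.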
# [8] = biological target: Cellular tumor antigen p53 (Homo sapiens) (UniProt P04637); experiment: TOX21_p53_BLA_p3_ratio: Tox21 HCT-116 p53 Agonism Beta-lactamase Assay, Ratio, Phase 3 (AID 2283596)
# In short: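 Cells were seeded at 4000/well, rested 5 h at 37C, then dosed with DMSO compound solutions (217-fold dilution) for 16 h. CCF4-AM substrate was loaded for 2 h at room temperature, and the 460/530 nm emission ratio was fitted for gain of signal versus DMSO.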
# [9] = TOX21_p53_BLA_p4_viability: Viability Assessment in the Tox21 HCT-116 p53 Agonism Beta-lactamase Assay, Phase 4 (AID 2283597);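 note: hits lower the luminescence signal meaning cytotoxicity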
# In short: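 Cytotoxicity as reduced cellular ATP (CellTiter-Glo luminescence, 30 min room temperature), measured in the same wells following the CCF4 FRET p53 reading. Human HCT-116 cells received compounds in DMSO (217-fold dilution) for 16 h.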
# [10] = biological target: Cellular tumor antigen p53 (Homo sapiens) (UniProt P04637); experiment: TOX21_p53_BLA_p5_ratio: Tox21 HCT-116 p53 Agonism Beta-lactamase Assay, Ratio, Phase 5 (AID 2283599)
# In short: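 HCT-116 p53-bla cells (4000/well) plated 5 h, dosed with compound (217-fold DMSO dilution) for 16 h at 37 C; CCF4-AM substrate 2 h at room temperature. Activity is the 460/530 nm emission ratio (405 nm excitation), fitted in gain-of-signal direction versus DMSO.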
# [11] = biological target: Cellular tumor antigen p53 (Homo sapiens) (UniProt P04637); experiment: TOX21_p53_BLA_p4_ratio: Tox21 HCT-116 p53 Agonism Beta-lactamase Assay, Ratio, Phase 4 (AID 2283601)
# In short: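 HCT-116 p53 beta-lactamase reporter cells (4000/well) preincubated 5 h, then compound (217-fold dilution of DMSO stock) for 16 h at 37C. CCF4-AM substrate added 2 h at room temperature; 460/530 nm emission ratio fitted upward versus DMSO.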
# [12] = Tanguay_ZF_120hpf_MORT_legacy: (Legacy) Oregon State University Tanguay Lab 120 Hour Post-fertilization zebrafish Assay for Mortality (AID 2283633);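 for AC50: fitted as increase in binary mortality versus DMSO negative control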
# In short: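 Static waterborne exposure from 6 to 120 hpf at 28C of single dechorionated wild-type (5D) embryos per well, 0.64% DMSO final. Death recorded present/absent by brightfield at 24 and 120 hpf.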
# [13] = Tanguay_ZF_120hpf_AXIS_legacy: (Legacy) Oregon State University Tanguay Lab 120 Hour Post-fertilization zebrafish Assay for Body Axis Malformation (AID 2283635);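 for AC50: potency for an increased fraction of larvae scored with body axis malformation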
# In short: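 Binary scoring of axis defects at 120 hpf under brightfield, fitted positive versus DMSO. Tropical 5D embryos, chorion removed by pronase at 4 hpf, were singly exposed in sealed, dark plates at 28C from 6 hpf; DMSO 0.64% final.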
# [14] = Tanguay_ZF_120hpf_EYE_legacy: (Legacy) Oregon State University Tanguay Lab 120 Hour Post-fertilization zebrafish Assay for Eye Malformation (AID 2283636);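 note: binary presence or absence of eye malformation scored by brightfield in 120 hpf larvae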
# In short: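 5D wild-type embryos, pronase-dechorionated at 4 hpf; static exposure 6–120 hpf, 28C, dark; DMSO 0.64% final; 5uM trimethyltin chloride positive control. Binary eye-defect scoring at 120 hpf; dead embryos not scored.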
# [15] = Tanguay_ZF_120hpf_SNOU_legacy: (Legacy) Oregon State University Tanguay Lab 120 Hour Post-fertilization zebrafish Assay for Snout Malformation (AID 2283637)
# In short: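 Binary brightfield scoring of snout malformation at 120 hpf. Dechorionated 5D wild-type embryos, one per well, static exposure from 6 hpf at 28C, sealed and dark; final DMSO 0.64% (vol/vol), DMSO as baseline; 5uM trimethyltin chloride positive control.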
# [16] = Tanguay_ZF_120hpf_JAW_legacy: (Legacy) Oregon State University Tanguay Lab 120 Hour Post-fertilization zebrafish Assay for Jaw Malformation (AID 2283638);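 for AC50: active means more embryos with jaw malformation than DMSO controls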
# In short: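 Binary jaw-malformation call at 120 hpf by brightfield microscopy. Embryos (Tropical 5D strain, chorion removed at 4 hpf) were dosed statically at 6 hpf, one per well, at 28C with 0.64% DMSO. Embryos that died were not scored.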
# [17] = Tanguay_ZF_120hpf_OTIC_legacy: (Legacy) Oregon State University Tanguay Lab 120 Hour Post-fertilization zebrafish Assay for Otic Vesicle Malformation (AID 2283639)
# In short: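 Binary scoring of otic vesicle defects at 120 hpf in zebrafish (Tropical 5D) held under static exposure at 28C, sealed and shaded, with final DMSO 0.64%. Embryos dying by 24 or 120 hpf excluded; fitted positively against DMSO.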
# [18] = Tanguay_ZF_120hpf_YSE_legacy: (Legacy) Oregon State University Tanguay Lab 120 Hour Post-fertilization zebrafish Assay for Yolk Sac Edema (AID 2283634)
# In short: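 Presence or absence of yolk sac edema was recorded at 120 hpf in surviving larvae. These were wild-type Tropical 5D embryos, chorion removed at 4 hpf, held in static exposure at 28C from 6 hpf with 0.64% DMSO vehicle.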
# Sequence of Cellular tumor antigen p53 (Homo sapiens) (P04637 whole entry, looked up): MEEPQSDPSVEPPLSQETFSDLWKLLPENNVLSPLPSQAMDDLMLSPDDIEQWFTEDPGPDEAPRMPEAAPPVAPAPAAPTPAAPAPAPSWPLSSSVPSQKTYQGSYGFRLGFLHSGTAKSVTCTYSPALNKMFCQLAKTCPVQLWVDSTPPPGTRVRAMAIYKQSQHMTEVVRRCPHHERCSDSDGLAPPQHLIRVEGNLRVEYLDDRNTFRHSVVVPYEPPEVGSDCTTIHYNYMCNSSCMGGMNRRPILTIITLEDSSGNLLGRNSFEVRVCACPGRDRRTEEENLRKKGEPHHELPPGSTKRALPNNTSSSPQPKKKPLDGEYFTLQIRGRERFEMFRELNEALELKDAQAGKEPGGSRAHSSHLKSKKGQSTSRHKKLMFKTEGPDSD
structure (smiles),measurement,setting,value
Oc1cc2ccccc2c2ccccc12,outcome,[1],inactive
same,outcome,[2],inactive
same,outcome,[3],inactive
same,outcome,[4],inactive
same,AC50,[5],16.6 µM (active) and 16.3 µM (active)
same,AC50,[6],46.1 µM (active)
same,AC50,[7],14.5 µM (active)
same,AC50,[8],13.6 µM (active)
same,AC50,[9],12.2 µM (active)
same,AC50,[10],11.6 µM (active)
same,AC50,[11],20.4 µM (active)
same,AC50,[12],14 µM (active)
same,AC50,[13],10.4 µM (active)
same,AC50,[14],40 µM (active)
same,AC50,[15],14.3 µM (active)
same,AC50,[16],9.87 µM (active)
same,AC50,[17],10.8 µM (active)
CC(C)(C)CC(C)(C)c1ccc(O)c(-n2nc3ccccc3n2)c1,AC50,[1],17.4 µM (active)
same,outcome,[2],inactive
same,outcome,[3],inactive
same,outcome,[5],inactive
same,outcome,[6],inactive
same,outcome,[8],inactive
same,outcome,[9],inactive
same,outcome,[10],inactive
same,outcome,[11],inactive
same,outcome,[12],inactive
same,outcome,[18],inactive
same,outcome,[13],inactive
same,outcome,[14],inactive
same,outcome,[15],inactive
same,outcome,[16],inactive
same,outcome,[17],inactive
CC(C)(C)c1ccc(O)c(C(C)(C)C)c1,outcome,[1],inactive
same,outcome,[2],inactive
same,outcome,[3],inactive
same,outcome,[5],inactive
same,outcome,[6],inactive
same,AC50,[8],77.4 µM (active) and 79.4 µM (active)
same,AC50,[9],42.7 µM (active)
same,outcome,[9],inactive
same,AC50,[10],57.1 µM (active) and 60.2 µM (active)
same,AC50,[11],72.4 µM (active)
same,outcome,[11],inactive
same,outcome,[12],inactive
same,outcome,[18],inactive
same,outcome,[13],inactive
same,outcome,[14],inactive
same,outcome,[15],inactive
same,outcome,[16],inactive
same,outcome,[17],inactive
CN1CCN(c2ccccc2/C=C2\SCCN(c3ccc(Cl)c(Cl)c3)C2=O)CC1,AC50,[1],50 µM (active)
same,outcome,[2],inactive
same,outcome,[3],inactive
same,AC50,[4],69.7 µM (active)
same,outcome,[6],inactive
same,outcome,[8],inactive
same,outcome,[9],inactive
same,AC50,[10],86 µM (active)
same,outcome,[11],inactive
same,outcome,[12],inactive
same,outcome,[13],inactive
same,outcome,[14],inactive
same,outcome,[15],inactive
same,outcome,[16],inactive
same,outcome,[17],inactive
CCCCOCCO,outcome,[1],inactive
same,outcome,[2],inactive
same,outcome,[3],inactive
same,outcome,[4],inactive
same,outcome,[5],inactive
same,outcome,[6],inactive
same,outcome,[8],inactive
same,outcome,[10],inactive
same,outcome,[12],inactive
same,outcome,[13],inactive
same,outcome,[14],inactive
same,outcome,[15],inactive
same,outcome,[16],inactive
CCCCCCCC(=O)O,outcome,[1],inactive
same,outcome,[2],inactive
same,outcome,[3],inactive
same,outcome,[4],inactive
same,outcome,[5],inactive
same,outcome,[6],inactive
same,outcome,[8],inactive
same,outcome,[9],inactive
same,outcome,[10],inactive
same,outcome,[11],inactive
same,outcome,[12],inactive
same,outcome,[13],inactive
same,outcome,[14],inactive
same,outcome,[15],inactive
same,outcome,[16],inactive
same,outcome,[17],inactive
OC1CCCCC1,outcome,[1],inactive
same,outcome,[2],inactive
same,outcome,[3],inactive
same,outcome,[4],inactive
same,outcome,[5],inactive
same,outcome,[6],inactive
same,outcome,[8],inactive
same,outcome,[9],inactive
same,outcome,[10],inactive
same,outcome,[12],inactive
same,outcome,[18],inactive
same,outcome,[13],inactive
same,outcome,[14],inactive
same,outcome,[15],inactive
same,outcome,[16],inactive
same,outcome,[17],inactive
